# Test results taken from the supplement of paper PMC6555819.
# How the values were obtained:
# Assay in all cases: PBM binding z-score (relative to random genomic background probes); higher = stronger binding; sequences stand for … in GC…GCGATTGACAGCGTAGAATGAAGG
# [1] = tested on: FXR:RXRa (NR concentration 270 nM, RXRa partner concentration 90 nM)
# Procedure, shortened: (§1)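 Regression normalization was applied to scanned fluorescence from custom Agilent 4×180K protein-binding microarrays. Before scanning, arrays were incubated 1 h with ligand-free nuclear receptor dimers, and binding was detected with antibodies against each partner (one per run). Binding z-scores use the random background probes as reference.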
# [2] = tested on: LXRa:RXRa (NR concentration 270 nM, RXRa partner concentration 90 nM)
# Procedure, shortened: as §1
# [3] = tested on: LXRa homodimer (NR concentration 270 nM)
# Procedure, shortened: as §1
# [4] = tested on: LXRb:RXRa (NR concentration 270 nM, RXRa partner concentration 90 nM)
# Procedure, shortened: as §1
# [5] = tested on: LXRb homodimer (NR concentration 270 nM)
# Procedure, shortened: as §1
# [6] = tested on: PPARa:RXRa (NR concentration 270 nM, RXRa partner concentration 90 nM)
# Procedure, shortened: as §1
# [7] = tested on: PPARg:RXRa (NR concentration 180 nM, RXRa partner concentration 90 nM)
# Procedure, shortened: as §1
# [8] = tested on: PPARg:RXRa 270nM:90nM, anti-RXR (NR concentration 270 nM, RXRa partner concentration 90 nM)
# Procedure, shortened: as §1
# [9] = tested on: PPARg:RXRa 30nM:10nM, anti-RXR (NR concentration 30 nM, RXRa partner concentration 10 nM)
# Procedure, shortened: as §1
# [10] = tested on: PPARg:RXRa 90nM:30nM, anti-RXR (NR concentration 90 nM, RXRa partner concentration 30 nM)
# Procedure, shortened: as §1
# [11] = tested on: PPARg:RXRa DBDmut IVT, anti-RXR (DBD mutation: RXRa K156A/R161A, NR concentration 270 nM, RXRa partner concentration 90 nM)
# Procedure, shortened: as §1
# [12] = tested on: PPARg:RXRa IVT, anti-PPARg (NR concentration 270 nM, RXRa partner concentration 90 nM)
# Procedure, shortened: as §1
# [13] = tested on: PPARg DBDmut:RXRa IVT, anti-PPARg (DBD mutation: PPARg1 K132A/R137A, NR concentration 270 nM, RXRa partner concentration 90 nM)
# Procedure, shortened: as §1
# [14] = tested on: PPARg DBDmut IVT, anti-PPARg (DBD mutation: PPARg1 K132A/R137A, NR concentration 270 nM)
# Procedure, shortened: as §1
# [15] = tested on: PPARg homodimer (NR concentration 180 nM)
# Procedure, shortened: as §1
# [16] = tested on: PXR:RXRa (NR concentration 270 nM, RXRa partner concentration 90 nM)
# Procedure, shortened: as §1
# [17] = tested on: PXR homodimer (NR concentration 270 nM)
# Procedure, shortened: as §1
# [18] = tested on: RARa:RXR (NR concentration 270 nM, RXRa partner concentration 90 nM)
# Procedure, shortened: as §1
# [19] = tested on: RARa homodimer (NR concentration 270 nM)
# Procedure, shortened: as §1
# [20] = tested on: RARb:RXRa (NR concentration 270 nM, RXRa partner concentration 90 nM)
# Procedure, shortened: as §1
Sequence,PBM binding z-score [1],PBM binding z-score [2],PBM binding z-score [3],PBM binding z-score [4],PBM binding z-score [5],PBM binding z-score [6],PBM binding z-score [7],PBM binding z-score [8],PBM binding z-score [9],PBM binding z-score [10],PBM binding z-score [11],PBM binding z-score [12],PBM binding z-score [13],PBM binding z-score [14],PBM binding z-score [15],PBM binding z-score [16],PBM binding z-score [17],PBM binding z-score [18],PBM binding z-score [19],PBM binding z-score [20]
TCCAGTTGGTCAAAGGTCACACACTCGAAATGCG,6.2,5.79,3.85,5.42,1.6,6.51,11,9.65,9.86,10.3,3.32,6.12,2.97,1.98,5.35,6.28,2.67,7.69,3.44,5.08
TCTTGTTGATCAGCAGGTTAAGAAAGCTGGCCAA,0.582,0.423,-0.308,0.784,-0.493,0.727,-0.682,1.17,2.56,1.66,1.56,0.0637,-0.302,-0.327,-0.0408,0.332,-0.115,0.447,-0.41,0.288
TCTAGCAGGCCAAAGGGTCACTCAAGAGGTACGG,2.46,2.67,0.121,2.6,-0.592,3.89,3.36,4.84,3.5,4.89,1.61,2.45,-0.396,-0.432,2.19,2.95,-0.0548,3.89,0.234,3.74
CCTAGTTGGTCAGGAGGACACACACCGGATATGA,0.321,0.0708,0.61,0.0444,0.0185,0.000867,1.08,0.072,-0.0757,-0.0104,0.664,1.14,-0.182,0.142,0.859,-0.126,0.473,0.228,1.7,1.4
GCGACTGGGGGAAAGCAGGTTACCATAAGGTTGG,0.271,0.375,-0.178,1.5,2.74,1.75,0.956,1.47,0.539,1.33,2.14,3.37,1.81,2.84,0.279,0.944,0.0746,1.14,-0.282,0.616
ATATGTAGATTAAGGGTCATTCAGGTTGGTTCGC,3.93,4.24,3.27,3.96,1.38,4.74,6.74,6.77,6.28,7.43,1.15,3.34,1.32,1.38,3.29,4.89,2.6,4.45,2.24,2.88
ATATGTAGGTTATCGCGTCATTCAGTTTGCGCAT,0.694,1.01,0.372,1.1,0.647,3.31,3.86,3.94,1.41,3.08,7.52,6.92,1.88,2.41,0.975,0.655,0.292,0.918,0.606,0.976
TCTTGTAGATCAGCATGTTAAGAAAGCTGGCCAA,0.0411,0.107,-0.479,0.0271,-0.503,0.231,-0.371,1.52,2.44,2.19,1.61,-0.0359,-0.2,0.837,-0.198,0.127,-0.264,0.0601,-0.0517,-0.19
AGTCAAAGTTCCGGACGAGGTAACGTAAAGCACG,-0.0931,-0.354,-0.166,-0.301,-0.695,-0.0739,0.679,0.221,-0.0701,0.189,-0.341,0.284,0.0206,-0.236,-0.335,-0.34,-0.452,0.0687,-0.122,0.265
GCAGACAGGTGAAACGCAGCTAACTCAGGGTGGC,-0.722,-0.436,-0.887,-0.728,-1.13,0.359,0.371,-0.353,-0.974,-0.585,0.771,0.278,-1.29,-0.6,-1.08,-0.921,-0.971,-0.616,-1.12,0.0872
CCTTTCGGGTCACTCCAGGTTATAGCATCGGAGT,4.95,7.32,2.02,5.17,0.836,4.58,3.15,3.78,1.09,2.75,2.65,3.53,0.307,-0.494,2,4.94,0.803,3.73,0.474,4.01
GTGACTGGGGCATCAGCAGGTTACCATAACTTAA,0.0842,0.236,-0.049,0.942,-0.399,1.75,1.86,1.89,0.217,0.996,4.3,4.9,0.566,0.266,0.222,0.254,0.042,0.669,-0.0196,1.09
AGAATGAGGTTACCAAAGATCACGGAAACGCTTG,2.28,6.94,0.129,3.82,-0.202,3.5,2.79,2.7,0.915,2.03,3.7,3.26,1.1,0.644,0.807,2.1,-0.253,2.3,0.0214,2.15
ATCTCTAGGTAACAAGTTCAGGGAAAGAGAGGAC,1.08,1.19,0.665,1.09,1.23,1.97,1.74,2.3,1.06,1.99,3.5,3.06,1.15,2.01,1.61,1.74,1.82,1.32,1.58,1.69
